# PubChem BioAssay AID651768 (National Center for Advancing Translational Sciences (NCATS), 2012)
# Hit rate of the full screen: of about 360,000 compounds, about 1,700 (0.47%) were called active. About 2% were inconclusive and are not listed. Calls follow the shape of the dose curve; as a rule, active = well fitted inhibition curve with a large enough effect; inconclusive = small, poorly fitted or top-dose-only effect; inactive = no such curve, though single readings can be large or run the other way. The sample as a whole holds a higher share of actives than the screen did.
# Target: Bifunctional 3'-5' exonuclease/ATP-dependent helicase WRN (Homo sapiens) (UniProt Q14191)
# Sequence (Q14191 whole entry, looked up): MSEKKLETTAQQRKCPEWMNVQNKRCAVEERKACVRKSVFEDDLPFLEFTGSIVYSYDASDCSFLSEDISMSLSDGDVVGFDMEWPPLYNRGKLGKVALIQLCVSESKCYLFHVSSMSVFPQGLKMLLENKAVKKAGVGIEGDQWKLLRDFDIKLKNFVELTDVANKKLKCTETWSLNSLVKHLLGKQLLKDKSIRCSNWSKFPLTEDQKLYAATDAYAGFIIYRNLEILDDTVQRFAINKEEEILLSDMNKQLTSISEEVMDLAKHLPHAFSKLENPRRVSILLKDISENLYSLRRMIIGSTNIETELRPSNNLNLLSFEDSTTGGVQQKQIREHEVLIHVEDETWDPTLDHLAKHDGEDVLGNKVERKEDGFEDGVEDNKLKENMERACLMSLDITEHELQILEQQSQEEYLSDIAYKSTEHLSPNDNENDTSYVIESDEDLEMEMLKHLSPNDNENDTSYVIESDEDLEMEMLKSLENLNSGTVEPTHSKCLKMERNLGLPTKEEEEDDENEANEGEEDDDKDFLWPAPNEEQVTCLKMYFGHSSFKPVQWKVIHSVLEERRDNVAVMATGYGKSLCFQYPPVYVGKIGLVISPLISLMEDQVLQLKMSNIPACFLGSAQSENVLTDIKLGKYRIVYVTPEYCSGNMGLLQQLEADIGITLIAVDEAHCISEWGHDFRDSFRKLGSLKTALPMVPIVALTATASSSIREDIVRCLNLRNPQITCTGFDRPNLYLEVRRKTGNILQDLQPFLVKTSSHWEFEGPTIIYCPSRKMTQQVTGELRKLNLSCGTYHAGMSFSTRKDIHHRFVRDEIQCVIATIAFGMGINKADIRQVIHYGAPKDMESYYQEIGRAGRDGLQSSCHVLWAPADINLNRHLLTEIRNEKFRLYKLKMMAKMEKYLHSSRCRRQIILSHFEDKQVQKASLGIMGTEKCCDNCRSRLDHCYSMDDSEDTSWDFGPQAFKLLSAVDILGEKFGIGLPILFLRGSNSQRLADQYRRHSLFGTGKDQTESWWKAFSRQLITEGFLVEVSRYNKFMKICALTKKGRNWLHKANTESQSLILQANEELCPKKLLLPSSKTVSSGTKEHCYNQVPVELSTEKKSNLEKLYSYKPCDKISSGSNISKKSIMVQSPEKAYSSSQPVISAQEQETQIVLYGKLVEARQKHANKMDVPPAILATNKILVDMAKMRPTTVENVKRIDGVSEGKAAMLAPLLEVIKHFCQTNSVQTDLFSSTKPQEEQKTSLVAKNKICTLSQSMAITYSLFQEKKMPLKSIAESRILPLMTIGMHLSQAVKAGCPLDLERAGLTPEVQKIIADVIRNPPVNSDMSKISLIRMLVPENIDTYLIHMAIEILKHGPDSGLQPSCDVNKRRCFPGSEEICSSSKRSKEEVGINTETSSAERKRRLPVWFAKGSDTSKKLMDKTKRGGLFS
# Assay: qHTS for Inhibitors of WRN Helicase; also: nearly all actives have a fitted effect of over 55% in size
# Settings: WRN helicase unwinding, fluorescent forked duplex, kinetic; series mostly up to 114 µM; activity change, negative = inhibition: at the top concentration
# How it was run: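 WRN at 20 nM final preincubated with compound 15 min at room temperature; reaction started with 100 nM fluorophore/quencher forked duplex oligonucleotide and 2 mM ATP final. Unwinding followed kinetically by red fluorescence (ex 525, em 598 nm).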
# % is scaled to controls: 0 for no effect and ±100 for the full control effect; potency is read from the fitted curve at half-maximal effect.
Structure (SMILES),"activity change, negative = inhibition",Potency
Cc1cc(Cl)ccc1C(=O)C1CCCN(C(=O)c2nonc2C)C1 (centres undefined),-10.6% (inactive),–
CC1(c2cccc(N)c2)OCCO1,4.67% (inactive),–
COC(=O)CN1C(=O)N/C(=C/c2ccc(OC)c(C)c2OC)C1=O,-4.64% (inactive),–
CS(=O)(=O)N1CCCCC1c1cc(C(=O)NCc2ccccc2)no1 (centres undefined),-12.7% (inactive),–
O=C(CSC1=Nc2ccccc2C2=NC(c3ccccc3)C(=O)N12)NCC1CCCO1 (centres undefined),-2.26% (inactive),–
CCN(CC)CC(=O)Nc1sc2c(c1C(=O)c1ccccc1C)CCC2,-17.1% (inactive),–
CN1CCN(c2ccc(NC(=O)c3cc(Cl)c4c(c3)OCCO4)cc2)CC1,-10.8% (inactive),–
CC(=O)Nc1nc(N(C)C)nc(N(C)C)n1,-1.07% (inactive),–
CCN(CC)CCNCC(=O)Nc1ccc(Oc2ccccc2)cc1,-0.611% (inactive),–
CCc1nc2ccc(C(=O)NCc3ccc(OC)cc3)cn2c1N(CC)Cc1cccc(Br)c1,-8.24% (inactive),–
COC(=O)c1ccc(COc2ccc(/C=C/C(=O)c3ccc(OC)c(CSCC(=O)O)c3)cc2OC)cc1,–,44.7 µM (active)
COc1ccc(Cl)cc1NC(=O)CCS(=O)(=O)c1ccc(Br)cc1,–,44.7 µM (active)
Cc1cc(C)c(S(=O)(=O)c2ccccc2)c(OC(=O)c2c(F)cccc2Cl)n1,-13.3% (inactive),–
CCc1c(-c2ccc(F)cc2)ncn1Cc1cccc(-c2ccccc2)c1,0.397% (inactive),–
COc1ccc(Cn2c(=O)sc3ccccc32)cc1OC,1.12% (inactive),–
CSc1nnc(C2CCCN(CC(=O)Nc3ccccc3N3CCOCC3)C2)n1C(C)C (centres undefined),1.51% (inactive),–
C=CS(=O)c1sc(Cl)c(N2CCOCC2)c1[N+](=O)[O-] (centres undefined),–,31.6 µM (active)
Cc1cccc(C)c1NC(=O)C(c1cccc2ccccc12)n1c(=O)c(-c2ccco2)nc2ccccc21 (centres undefined),-2.69% (inactive),–
CC1CN(/C=C/C(=O)C(F)(F)F)CC(C)O1 (centres undefined),-7.09% (inactive),–
C#CCOCCOCCOCCNc1nc(N2CCN(C(=O)CCCCCCCCCCNC(=O)Cn3cc(CCCCCN)nn3)CC2)nc(N2CCN(C(=O)CCCCCCCCCCNC(=O)[C@H](CO)n3cc(CCCSC)nn3)CC2)n1,–,31.6 µM (active)
O=C(CNS(=O)(=O)c1ccc(Br)s1)NCc1ccc2c(c1)OCO2,4.96% (inactive),–
O=S(=O)(Nc1ccc(O)c2ccccc12)c1ccc(OC(F)(F)F)cc1,–,56.2 µM (active)

Structure (SMILES),"activity change, negative = inhibition",Potency
O=C1Nc2ccc(Br)cc2/C1=N/N=C/C1=C(N2CCOCC2)C(=C\c2ccccc2)/CC1,-6.34% (inactive),–
Cc1ccccc1N/C(SCc1ccc(Cl)cc1)=C(/C#N)C(N)=O,-14.6% (inactive),–
COc1ccc(CCNC2=C(Cl)C(=O)N(Cc3ccccc3)C2=O)cc1OC,-14.6% (inactive),–
C/C(CC(O)(/C=N/O)c1ccccc1)=N\O (centres undefined),3.21% (inactive),–
O=C1NC[C@H](CCCCN2CCN(CCc3ccccc3)C(=O)C2=O)N(CC2CCCCC2)C1=O,3.05% (inactive),–
COc1ccccc1NS(=O)(=O)c1ccc(C(=O)N2CCN(c3ccccc3O)CC2)cc1,1.94% (inactive),–
Cc1nnc(SCC(=O)Nc2ncc3c(n2)CC(C)(C)CC3=O)s1,-12.5% (inactive),–
COCCNC(=O)CSc1nc(N)c(NC(=O)c2ccco2)c(=O)[nH]1,-1.82% (inactive),–
COC(=O)[C@@]1(Cc2ccc(F)cc2)[C@H]2c3cc(C(=O)N4CCCC4)n(C[C@H](O)CO)c3C[C@H]2CN1C(=O)c1ccccc1,-0.35% (inactive),–
O=C(O)C(c1ccccc1)N1C(=O)/C(=C\c2ccc(-c3cccc(Cl)c3)o2)SC1=S (centres undefined),–,44.7 µM (active)
Cc1ccc(NC(=O)OCCNC(=O)c2ccncc2)cc1,-1.82% (inactive),–
O=C1Nc2ccccc2-n2nnnc2C1N1CCN(c2cccc(C(F)(F)F)n2)CC1 (centres undefined),-3.28% (inactive),–
Cc1ccccc1NC(=O)CN1C(=O)N/C(=C\c2cccn2-c2cccc(C(=O)O)c2)C1=O,–,10.6 µM (active)
CCc1nnc(NC(=O)c2cc(S(=O)(=O)N3CCCCC3)ccc2C)s1,0.0692% (inactive),–
CC[C@]12c3[nH]c4ccc(OC)cc4c3CCN1C(=O)C(CC(=O)NCCN1CCOCC1)C[C@@H]2C(=O)N1CCN(C(=O)C2CC2)CC1 (some centres undefined),10.8% (inactive),–
CCOP1(=O)C=C(C(C)(C)C)OC1c1ccc(F)cc1 (centres undefined),2.89% (inactive),–
Cc1ccccc1NC(=O)Cn1c(=O)n(CC2CCCO2)c(=O)c2ccccc21 (centres undefined),1.69% (inactive),–
Cc1ccc(S(=O)(=O)N2CCC(=O)N([C@H](COCc3ccccc3)Cc3ccccc3)CC2)cc1,5.73% (inactive),–
CC(=O)Nc1ccc(S(=O)(=O)NCC(=O)OCc2cc(=O)oc3ccc4ccccc4c23)cc1,-10.6% (inactive),–
O=C(Nc1ccc(OC(F)(F)F)cc1)c1ccc2c(c1)no[n+]2[O-],-31.1% (inactive),–
O=C(Nc1ccccc1)c1nnsc1S(=O)(=O)c1ccc(Cl)cc1,–,44.7 µM (active)
COC(=O)C[C@H]1C=C[C@H](NC(=O)c2ccc(F)cc2)[C@@H](CO)O1,-3.28% (inactive),–

Structure (SMILES),"activity change, negative = inhibition",Potency
CC(C)C1N=C2c3ccccc3N=C(SCC(=O)c3ccc(O)c(O)c3)N2C1=O (centres undefined),–,17.8 µM (active)
COc1ccc(NC(=O)c2cc(-c3cc(OC)c(OC)c(OC)c3)nc3ccccc23)c(OC)c1,1.58% (inactive),–
CCOC(=O)c1cc(-c2ccc(F)cc2)n(CC(=O)NCc2ccccn2)c1C,1.61% (inactive),–
CCCCN(CC)CCNC(=O)c1[nH]c(C)c(C(C)=O)c1C,-4.24% (inactive),–
COc1ccc(OC(C)C(=O)Nc2cccnc2)cc1 (centres undefined),2.46% (inactive),–
N#Cc1c(C(F)(F)F)cc(-c2cccs2)nc1N1CCCCC1,2.23% (inactive),–
Clc1ccccc1CSc1nnc(-c2ccco2)c(-c2ccco2)n1,–,50.1 µM (active)
FC(F)(F)c1cccc(-c2nc3ccccc3n2C(c2ccccc2)c2nc3ccccc3[nH]2)c1 (centres undefined),-2.09% (inactive),–
Cc1ccccc1-c1nc(NC(C)C)nc2cc(-c3ccccc3)sc12,1.98% (inactive),–
Cc1ccnc(-n2sc3ccccc3c2=O)n1,–,31.6 µM (active)
Cc1nc2ccc(S(=O)(=O)NCC(=O)O)cc2s1,2.69% (inactive),–
O=c1ccc2c(-c3ccccc3S(=O)(=O)O)c3ccc(O)c(O)c3oc-2c1O,–,0.212 µM (active)
O=S(=O)(NC1CC1)c1ccc(Cl)cc1,-0.583% (inactive),–
C[N+](C)(CCCCCC[N+](C)(C)CCCN1C(=O)c2cccc3cccc(c23)C1=O)CCCN1C(=O)c2cccc3cccc(c23)C1=O,–,44.7 µM (active)
COc1cc(O)c2c(=O)c3c(O)c(O)ccc3oc2c1OC,2.49% (inactive),–
CCOC(=O)c1[nH]c2ccc(OC)cc2c1NC(=O)N1CCOCC1,-19.4% (inactive),–
O=C(Nc1ccc(S(=O)(=O)N2CCOCC2)cc1)C1CCN(S(=O)(=O)c2ccc(Cl)cc2)CC1,-7.36% (inactive),–
CN(C)c1ccc(C(CNC(=O)c2ccc(F)cc2)c2c[nH]c3ccccc23)cc1 (centres undefined),-9.89% (inactive),–
COC(=O)c1ccc(NCc2cc(O)ccc2O)cc1,–,79.4 µM (active)
Cn1cnnc1SCC(=O)Nc1ccc(N2CCOCC2)cc1,3.56% (inactive),–
